Source: PubChem BioAssay
COUP-TFII inh: blocks human COUP-TFII nuclear receptor; P24468; HEK293T NGFI-A luciferase reporter, luminescence; inhibition, % at 8.6 µM; 370,000 tested, 0.7% active; AID 686940;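 active means inhibition above a per-plate cutoff, mean inhibition of test wells between control levels plus 3 SD, cut at about 38% in these data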;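 further: cells cotransfected with COUP-TFII expression vector driving the NGFI-A reporter; 0% = median of COUP-TF2 test wells and 100% = reporter-only cells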
Target sequence (P24468 whole entry, looked up): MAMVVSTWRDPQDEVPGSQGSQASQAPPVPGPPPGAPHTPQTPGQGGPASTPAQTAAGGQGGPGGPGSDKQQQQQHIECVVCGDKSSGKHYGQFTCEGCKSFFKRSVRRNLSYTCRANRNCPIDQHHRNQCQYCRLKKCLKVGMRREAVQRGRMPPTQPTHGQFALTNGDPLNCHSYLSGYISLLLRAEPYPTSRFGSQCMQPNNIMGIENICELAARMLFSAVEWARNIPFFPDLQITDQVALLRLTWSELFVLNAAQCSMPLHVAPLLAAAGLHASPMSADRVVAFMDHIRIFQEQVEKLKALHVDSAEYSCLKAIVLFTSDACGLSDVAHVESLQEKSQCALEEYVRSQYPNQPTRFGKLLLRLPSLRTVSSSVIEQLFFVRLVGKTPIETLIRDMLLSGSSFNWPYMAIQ
NCOA2 inhibitor: inhibits human steroid receptor coactivator 2; Q15596; HEK293 GAL4-SRC2 luciferase reporter, luminescence; inhibition, % at 9 µM; 370,000 tested, 0.17% active;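 active means inhibition above the mean inhibition of all tested compounds plus 3 SD, set per campaign, cut at about 52% in these data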;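 further: 0% = DMSO treated cells and 100% = cells given Gossypol at 36 µM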
NCOA1 inh: human NCOA1 inhibition. HEK293 GAL4-SRC1 luciferase reporter, luminescence. AID 588354. inhibition, % at 3.6 µM. 360,000 tested, 0.12% active;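 active means inhibition above the campaign mean plus 3 SD, with each screening campaign given its own cutoff, cut at about 60% in these data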;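 further: 0% = DMSO treated cells and 100% = gossypol at 36 µM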
Gli-Sufu antag: antagonists of Gli-Sufu signaling; Sufu-KO-LIGHT fibroblasts, Gli luciferase reporter luminescence; inhibition, % at 5 µM; 340,000 tested, 0.74% active; AID 588413;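 active means inhibition above about 55%, limit read from the data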;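 further: 0% = DMSO-treated cells and 100% = wells with medium but no cells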
NCOA3 inh: inhibitors of human steroid receptor coactivator 3 (SRC3); Q9Y6Q9; 360,000 tested, 0.17% active; inhibition, % at 3.6 µM; HEK293 GAL4-SRC3 luciferase reporter, luminescence;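 active means inhibition above a per-campaign cutoff, the mean of all compounds plus 3 SD, cut at about 60% in these data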;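 further: 0% = DMSO-treated cells and 100% = gossypol-treated cells at 36 µM; higher means less SRC3-driven luciferase light from the GAL4 reporter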
LRH-1 inv ag: suppresses constitutive activity of human LRH-1. O00482. HEK293T StAR-luciferase reporter, LRH-1 transfected, 24 h. inhibition, % at 3.6 µM. 360,000 tested, 0.13% active;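 active means inhibition above the mean inhibition of all tested compounds plus 3 SD, cut at about 73% in these data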;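 further: 0% = DMSO wells and 100% = reporter-only cells lacking LRH-1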
VP16 Luc counter: counter-screen for COUP-TFII antagonists: inhibitors of VP16; shares compounds with COUP-TFII inh; HEK293 Gal4-VP16 luciferase reporter, luminescence; inhibition, % at 8.5 µM; 2,500 tested, 25% active; AID 687007; in the data active means inhibition above about 13%
COUP-TFII conf: confirmation of human COUP-TFII (NR2F2) inhibitors. shares compounds with COUP-TFII inh. 2,500 tested, 45% active. HEK293 NGFI-A luciferase reporter, luminescence. inhibition, % at 8.5 µM;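 active means mean inhibition over three repeats above a set limit taken from the earlier primary screen, cut at about 38% in these data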;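 further: 100% = cells given the luciferase reporter alone without the COUP-TF2 vector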
Active calls of the source: *; · = no result shown. In the library only some 1.3% were active in any assay of this set; here they are far more common.

SMILES | COUP-TFII inh | NCOA2 inhibitor | NCOA1 inh | Gli-Sufu antag | NCOA3 inh | LRH-1 inv ag | VP16 Luc counter | COUP-TFII conf
Cc1ccc(C(=O)NNC(=O)CCCN2C(=O)/C(=C/c3ccccc3Cl)SC2=S)cc1 | 47* | 63* | 21 | 5 | 34 | 11 | 32* | 33
O=C(NC1CCCCN(Cc2ccc(OC(F)(F)F)cc2)C1=O)c1ccc(F)c(F)c1 (stereo unspecified) | 8 | 4 | · | · | · | · | · | ·
Cc1ccccc1C(=O)OCC(=O)Nc1cccc(S(=O)(=O)N2CCCCC2)c1 | 12 | -8 | -17 | · | 4 | 6 | · | ·
COc1ccccc1CNC(=O)NNC(=O)CCn1nc(C)c([N+](=O)[O-])c1C | 4 | -1 | · | · | · | · | · | ·
CCN(CC(=O)Nc1c(F)cccc1F)C(=O)CSCC(=O)Nc1cc(C)on1 | 12 | 24 | 1 | -11 | 15 | -9 | · | ·
CCN(CC)S(=O)(=O)c1ccc(Cl)c(NC(=O)COC(=O)c2cccn2C)c1 | 38* | -5 | -26 | 1 | 13 | -16 | -11 | 6
Cc1onc(-c2ccccc2)c1-c1nnc(-c2ccccc2C(F)(F)F)o1 | 15 | 30 | 6 | 1 | 15 | -16 | · | ·
O=C(c1nc2ccc(Cl)cn2c1CN1CCC(O)CC1)N1CCc2ccccc2C1 | -19 | -5 | -38 | 9 | -12 | -9 | · | ·
Cc1ccc(NC(=O)CCN2CCN(C/C=C/c3ccccc3)CC2)cc1 | -14 | 9 | 9 | -12 | 7 | -11 | · | ·
CCCn1c(NC(=O)c2ccccc2)nc(Cc2ccccc2)c1Cc1ccccc1 | -4 | 8 | · | · | · | · | · | ·
CC(C)NC(=O)C1(C)CCCCN1Cc1ccc(OCc2ccccc2)cc1 (stereo unspecified) | 41* | 18 | 0 | · | 13 | 29 | -17 | 14
S=C(NN=C(c1ccccc1)c1ccccn1)N(Cc1ccccn1)Cc1ccccn1 | 54* | 23 | 66* | 69* | 71* | 70 | 3 | 45*
CCN(CC)S(=O)(=O)c1ccc(NC(=O)Nc2cccc(C(F)(F)F)c2)cc1 | 75* | 49 | 9 | 14 | 25 | 19 | -7 | 7
COc1ccc(S(=O)(=O)N/N=C\c2ccc3c(c2)OCO3)c(OC)c1 | 48* | 34 | 4 | 6 | 6 | 15 | -5 | 27
CN1CCN(c2ccc(NC(=O)COc3ccccc3Cl)cc2)CC1 | -14 | -8 | -16 | -8 | 6 | 2 | · | ·
CCCCN=C1NN=C(c2ccc3c(c2)OCCO3)CS1 | -20 | -76 | -63 | -27 | -48 | -88 | · | ·
O=C(CSc1nc2ccccc2o1)Nc1nc2c(s1)CCCC2 | 52* | 12 | 21 | 7 | 28 | 29 | -44 | 36
Cc1ccc(S(=O)(=O)N(C)Cc2ccc(C(=O)N/N=C/c3ccc(OC(F)F)cc3OC(F)F)cc2)cc1 | 70* | 12 | 39 | 11 | 46 | 25 | 10 | 74*
CCCN1C=CC(=C2C(=O)c3ccccc3C2=O)C=C1 | 85* | 85* | 47 | 79* | 67* | 28 | 73* | 85*
Cc1ccc(C(=O)N2CCN(c3ccc(F)cc3)CC2)cc1S(=O)(=O)N1CCCCC1 | 49* | 8 | -10 | 25 | 30 | 11 | -4 | 26
CN(C)S(=O)(=O)N1CCC(Oc2cccc(C(=O)NC3CCCCC3)c2)CC1 | 57* | 36 | 34 | 42 | 15 | 18 | -4 | 40*
O=C(C[n+]1cc(-c2ccccc2)n2c1CCCCC2)c1ccc(Br)cc1 | -10 | 9 | -9 | 31 | 3 | 4 | · | ·
O=C(Nc1cccc(Br)c1)c1ccc(CN2CCc3ccccc3C2)cc1 | 53* | 22 | 10 | -7 | 0 | 30 | -24 | 32
O=C(c1cc(COc2c(F)cccc2F)on1)N1CCC(c2ccncc2)CC1 | 60* | -7 | 28 | 47 | 30 | 16 | 5 | 47*
